{
  "source": "PubChem BioAssay (Tox21)",
  "note": "“And” between values parts separate entries of the source, which are not always exact repeats. Identical values can stand only once. Results filed as inconclusive are left out. Entries that show only a call come without a potency. The source made the active and inactive calls. Calls come from the whole dose curve; as a rule, active = well fitted inhibition curve with a large enough effect in the repeat runs; inconclusive = weak or mixed curves, or effect the other way; inactive = no such curve, though single readings can be large or run the other way. Potency is the fitted concentration of half-maximal effect.",
  "data": [
    {"target": "Nuclear receptor subfamily 1 group I member 3 (Homo sapiens) (UniProt Q14994)", "sequence (Q14994 whole entry, looked up)": "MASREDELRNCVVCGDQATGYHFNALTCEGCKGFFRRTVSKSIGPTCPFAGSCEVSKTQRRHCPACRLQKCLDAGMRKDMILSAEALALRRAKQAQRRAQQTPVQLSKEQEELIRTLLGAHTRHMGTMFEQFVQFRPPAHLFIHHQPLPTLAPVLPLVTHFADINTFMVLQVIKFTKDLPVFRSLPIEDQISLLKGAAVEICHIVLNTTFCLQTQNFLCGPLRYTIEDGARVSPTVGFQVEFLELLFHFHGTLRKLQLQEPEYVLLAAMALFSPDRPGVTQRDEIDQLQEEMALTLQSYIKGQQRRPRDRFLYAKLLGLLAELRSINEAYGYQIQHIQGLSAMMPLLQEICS", "assay": "qHTS assay to identify small molecule antagonists of the constitutive androstane receptor (CAR) signaling pathway (AID 1224838);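 note: HepG2 cells stably expressing hCAR with CYP2B6 luciferase reporter stimulated by CITCO; nearly all actives have a fitted effect of over 40% in size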", "settings": "HepG2-CYP2B6-hCAR luciferase, CITCO-stimulated, 24 h; series mostly up to 92.4 µM", "text": "U.S. Tox21 Program National Center for Advancing Translational Sciences [NCATS] NIH Chemical Genomics Center [NCGC] U.S. Environmental Protection Agency [EPA] National Institutes of Environmental Health Sciences [NIEHS] National Toxicology Program [NTP] U.S. Food and Drug Administration [FDA] Tox21 Assay Overview: The constitutive androstane receptor (CAR) is a nuclear receptor which regulates multiple drug metabolizing enzymes (DMEs) and transporters. Activating CAR will generally increase the transcription and subsequent translation of CYP2B6 and CYP3A4. These two DMEs represent about 50% of the drug metabolizing potential in the body. When CAR is deactivated, the metabolizing potential in the body will decrease, subsequently increasing the toxicity in the body or lowering the therapeutic potential of a pro-drug. Recently, there have also been studies performed indicating CARs role in energy metabolism and cancer therapy. Therefore, inhibiting CARs activity could have a potential effect on diabetes and cancer. Identifying environmental toxins and compounds which modulate CAR, through the use of the Tox21 10K compound collection, will be an important step in determining the toxicity and potential therapeutic effects these factors will have on the human body.\nTox21 Assay Protocol Summary: A double-stable (hCAR and CYP2B6-2.2kb) transfected cell line, derived from human hepatoma (HepG2) cells, was utilized for the duration of the quantitative high-throughput screens. The HepG2-CYP2B6-hCAR cells suspended in DMEM culture medium supplemented with 10% FBS, 5 ug/mL blasticidin, 0.5 mg/mL geneticin, 100 U/mL penicillin and 100 ug/mL streptomycin were dispensed at 2500 cells/4 uL/well in 1536-well white solid bottom plates using a Multidrop Combi. After the assay plates were incubated at 37 C/5% CO2 for 4 hrs, 23 nL of compounds at 15 concentrations (from 5-48 columns) or positive control (from 1 to 4 columns) were transferred to the assay plates using a Pintool station. One uL of CITCO, was added using a Flying Reagent Dispenser to generate a final concentration of 50 nM CITCO inside each well. After a 24 hr incubation period at 37 C/5% CO2, four uL of ONE-Glo reagent was added into the assay plates using a Flying Reagent Dispenser. After a 30 min incubation period at room temperature, the luminescence intensity in the assay plates was measured using a ViewLux plate reader.", "values": [
      {"smiles": "CCNc1nc(Cl)nc(NC(C)(C)C#N)n1", "Potency": "inactive"},
      {"smiles": "CC(C)(c1ccc(OCC2CO2)cc1)c1ccc(OCC2CO2)cc1", "note": "(stereo not given)", "Potency": "inactive"},
      {"smiles": "C=C(C)C#N", "Potency": "inactive"},
      {"smiles": "CCCCSP(=O)(SCCCC)SCCCC", "Potency": "inactive"},
      {"smiles": "CC(C)(O)C#N", "Potency": "inactive"},
      {"smiles": "CCCCCCCCCc1ccc(O)cc1", "Potency": "inactive"},
      {"smiles": "O=C1CCCO1", "Potency": "inactive"},
      {"smiles": "C[C@]12CCC(=O)C=C1CC[C@@H]1[C@@H]2CC[C@@]2(C)[C@H]1CC[C@]2(C)O", "Potency": "inactive"},
      {"smiles": "Nc1ncn[nH]1", "Potency": "inactive"},
      {"smiles": "CNC(=O)Oc1cccc2c1OC(C)(C)C2", "Potency": "inactive"},
      {"smiles": "O=[N+]([O-])c1ccc(Nc2ccccc2)cc1", "Potency": "inactive"},
      {"smiles": "C=CC(=O)OCC(CC)(COC(=O)C=C)COC(=O)C=C", "Potency": "28 µM (active) and 21.7 µM (active)"},
      {"smiles": "CC(C)(c1ccccc1)c1ccc(O)cc1", "Potency": "inactive"},
      {"smiles": "ClC(Cl)(Cl)c1ccccc1", "Potency": "inactive"},
      {"smiles": "N#CC(c1ccccc1)c1ccccc1", "Potency": "inactive"},
      {"smiles": "CCN(CC)C(=O)C(C)Oc1cccc2ccccc12", "note": "(stereo not given)", "Potency": "inactive"},
      {"smiles": "N#Cc1c(Cl)c(Cl)c(Cl)c(C#N)c1Cl", "Potency": "5.34 µM (active) and 4.33 µM (active)"},
      {"smiles": "CCCCOCCOC(C)=O", "Potency": "inactive"},
      {"smiles": "O=[N+]([O-])/N=C1\\NCCN1Cc1ccc(Cl)nc1", "Potency": "inactive"},
      {"smiles": "N#CCCCCC#N", "Potency": "inactive"},
      {"smiles": "O=[N+]([O-])c1ccc(Cl)c([N+](=O)[O-])c1", "Potency": "19.6 µM (active) and 15.4 µM (active)"},
      {"smiles": "N#Cc1nn(-c2c(Cl)cc(C(F)(F)F)cc2Cl)c(N)c1S(=O)C(F)(F)F", "note": "(stereo not given)", "Potency": "inactive"},
      {"smiles": "CC(C)Nc1ccc(Nc2ccccc2)cc1", "Potency": "inactive"},
      {"smiles": "CCOP(=S)(OCC)SCn1c(=O)oc2cc(Cl)ccc21", "Potency": "inactive"},
      {"smiles": "CSc1nc(NC(C)C)nc(NC(C)C)n1", "Potency": "inactive"},
      {"smiles": "CC(C)(C#N)N=NC(C)(C)C#N", "Potency": "inactive"},
      {"smiles": "COP(=S)(OC)SCn1nnc2ccccc2c1=O", "Potency": "inactive"},
      {"smiles": "COc1ccc(O)c(C(C)(C)C)c1", "Potency": "inactive"},
      {"smiles": "CS(=O)(=O)NC(=O)c1cc(Oc2ccc(C(F)(F)F)cc2Cl)ccc1[N+](=O)[O-]", "Potency": "inactive"},
      {"smiles": "Clc1cccc(Cl)c1", "Potency": "inactive"},
      {"smiles": "CNC(=O)CSP(=S)(OC)OC", "Potency": "inactive"},
      {"smiles": "COP(=S)(OC)Oc1ccc(S(=O)(=O)N(C)C)cc1", "Potency": "inactive"},
      {"smiles": "C[C@]12CC[C@H]3[C@@H](CCC4=CC(=O)CC[C@@H]43)[C@@H]1CC[C@@H]2O", "Potency": "inactive"},
      {"smiles": "CC(C)=CC1C(C(=O)OCc2cccc(Oc3ccccc3)c2)C1(C)C", "note": "(stereo not given)", "Potency": "inactive"},
      {"smiles": "ClCc1ccccn1", "Potency": "inactive"},
      {"smiles": "CCC/C=N/O", "Potency": "inactive"},
      {"smiles": "CCOC(=O)c1ccccc1N", "Potency": "inactive"},
      {"smiles": "COP(=S)(OC)Oc1ccc(Sc2ccc(OP(=S)(OC)OC)cc2)cc1", "Potency": "inactive"},
      {"smiles": "CC1(C)Cc2cccc(O)c2O1", "Potency": "inactive"},
      {"smiles": "CC(C)(O)C(=O)Nc1ccc([N+](=O)[O-])c(C(F)(F)F)c1", "Potency": "inactive"}
    ]}
  ]
}
